In PubChem BioAssay AID1159580 (chemical genetic matrix, 2015):
Where “and” joins values, the source holds several entries; their conditions need not be identical. Equal entries are not always repeated. Among all 5,500 compounds or so, about 2,000 (36%) were called active. Inconclusive results (about 18%) are left out. Cut-off read from the data, not from the text of the source: active = normalized growth mostly below about 0.91 (no sharp cut-off); inconclusive = no clear call, values can overlap the other calls; inactive = mostly above about 0.92. The list shows a part of the results.

Assay: chemical genetic growth profiling, strain panel (AID 1159580);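 note: tested at 20 µM; growth read once vehicle control cultures reached saturation at 30 °C; 1 = growth at the plate median or of vehicle wells; lower values mean less growth of the strain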
Conditions: S. cerevisiae deletion strains, growth OD

Measured: normalized growth

CC(=O)O[C@H]1C[C@@H](OC(C)=O)C(C)(C)C2C[C@@H](O)[C@]3(C)C(CC[C@@]4(C)[C@H](c5ccoc5)OC(=O)[C@H]5O[C@]543)[C@]21C (stereo partly specified)
active: locus YGL253W, strain hxk2, active compounds read low 0.897
inactive: locus YAL021C, strain ccr4, active compounds read low 1.05 | locus YAL026C, strain drs2, active compounds read low 0.985 | locus YAL030W, strain snc1, active compounds read low 0.995 | locus YBL061C, strain skt5, active compounds read low 0.992 | locus YBR009C, strain hhf1, active compounds read low 1 | locus YBR021W, strain FUR4, active compounds read low 1.01 | locus YBR023C, strain chs3, active compounds read low 1 | locus YBR171W, strain sec66, active compounds read low 0.96 | locus YBR229C, strain ROT2, active compounds read low 0.947 | locus YBR231C, strain swc5, active compounds read low 0.977 | locus YBR279W, strain paf1, active compounds read low 0.996 | locus YCL011C, strain gbp2, active compounds read low 0.996 | locus YCL016C, strain dcc1, active compounds read low 1.03 | locus YCL029C, strain bik1, active compounds read low 0.971 | locus YCL069W, strain vba3, active compounds read low 0.969 | locus YCR088W, strain abp1, active compounds read low 0.983 | locus YDL005C, strain med2, active compounds read low 1.01 | locus YDL035C, strain GPR1, active compounds read low 0.965 | locus YDL040C, strain nat1, active compounds read low 0.976 | locus YDL074C, strain BRE1, active compounds read low 0.939 | locus YDL101C, strain DUN1, active compounds read low 0.992 | locus YDL185W, strain tfp1, active compounds read low 0.956 | locus YDL192W, strain arf1, active compounds read low 0.977 | locus YDR001C, strain nth1, active compounds read low 0.989 | locus YDR069C, strain doa4, active compounds read low 0.981 | locus YDR101C, strain arx1, active compounds read low 0.954 | locus YDR137W, strain rgp1, active compounds read low 0.987 | locus YDR159W, strain sac3, active compounds read low 0.936 | locus YDR162C, strain NBP2, active compounds read low 0.948 | locus YDR195W, strain ref2 0.935 | locus YDR297W, strain sur2, active compounds read low 0.992 | locus YDR318W, strain mcm21, active compounds read low 0.982 | locus YDR334W, strain swr1, active compounds read low 0.993 | locus YDR335W, strain msn5, active compounds read low 0.99 | locus YDR388W, active compounds read low 0.99 | locus YDR392W, strain spt3, active compounds read low 0.966 | locus YDR502C, strain sam2, active compounds read low 0.996 | locus YEL003W, strain gim4, active compounds read low 0.977 | locus YEL037C, strain rad23, active compounds read low 0.989 | locus YEL061C, strain CIN8 (second series), active compounds read low 0.982 | locus YER015W, strain faa2, active compounds read low 0.997 | locus YER016W, strain bim1, active compounds read low 0.977 | locus YER110C, active compounds read low 0.966 | locus YER111C, strain swi4, active compounds read low 0.975 | locus YER155C, strain BEM2 (second series), active compounds read low 1.02 | locus YER155C, strain BEM2, active compounds read low 1.02 | locus YER167W, strain BCK2, active compounds read low 0.995 | locus YFR010W, strain ubp6, active compounds read low 0.963 | locus YGL078C, strain dbp3, active compounds read low 0.978 | locus YGL086W, strain mad1, active compounds read low 0.997 | locus YGL167C, strain pmr1, active compounds read low 1 | locus YGL173C, strain kem1, active compounds read low 0.962 | locus YGL227W, strain vid30, active compounds read low 0.986 | locus YGL240W, strain doc1, active compounds read low 0.973 | locus YGL248W, strain PDE1, active compounds read low 0.97 | locus YGR078C, strain PAC10, active compounds read low 1.01 | locus YGR135W, strain pre9, active compounds read low 1.04 | locus YGR252W, strain gcn5, active compounds read low 0.941 | locus YHR013C, strain ard1, active compounds read low 0.997 | locus YHR027C, strain rpn1, active compounds read low 0.986 | locus YHR030C, strain SLT2, active compounds read low 0.982 | locus YHR079C, strain IRE1 (second series), active compounds read low 0.986 | locus YHR079C, strain IRE1, active compounds read low 0.999 | locus YHR094C, strain hxt1, active compounds read low 0.975 | locus YHR129C, strain ARP1, active compounds read low 0.988 | locus YHR142W, strain chs7, active compounds read low 0.977 | locus YHR200W, strain rpn10, active compounds read low 0.979 | locus YIL066C, strain RNR3, active compounds read low 0.935 | locus YIL073C, strain SPO22, active compounds read low 0.893 | locus YIL125W, strain kgd1, active compounds read low 0.989 | locus YIR030C, strain dcg1, active compounds read low 0.989 | locus YJL092W, strain hpr5, active compounds read low 0.99 | locus YJL095W, strain BCK1 (second series), active compounds read low 0.973 | locus YJL095W, strain BCK1, active compounds read low 1.03 and 0.979 | locus YJL115W, strain asf1, active compounds read low 0.996 | locus YJL129C, strain trk1, active compounds read low 0.96 | locus YJL134W, strain LCB3, active compounds read low 0.977 | locus YJL154C, strain vps35, active compounds read low 0.995 | locus YJL164C, strain tpk1, active compounds read low 1.01 | locus YJL166W, strain qcr8, active compounds read low 0.955 | locus YJL168C, strain set2, active compounds read low 0.995 | locus YJL187C, strain SWE1 (second series), active compounds read low 1.01 | locus YJR043C, strain POL32, active compounds read low 0.942 | locus YJR066W, strain TOR1, active compounds read low 0.935 | locus YKL009W, strain mrt4, active compounds read low 0.955 | locus YKL068W, active compounds read low 0.969 | locus YKL085W, strain MDH1 (second series), active compounds read low 0.987 | locus YKL085W, strain MDH1, active compounds read low 0.987 | locus YKL160W, strain elf1, active compounds read low 1.04 | locus YKL190W, strain CNB1, active compounds read low 0.996 | locus YKR001C, strain vps1, active compounds read low 0.978 | locus YKR026C, strain gcn3, active compounds read low 1.05 | locus YKR091W, strain srl3, active compounds read low 1 | locus YLL001W, strain dnm1, active compounds read low 0.971 | locus YLL026W, active compounds read low 0.994 | locus YLL041C, strain sdh2, active compounds read low 0.989 | locus YLR027C, strain aat2, active compounds read low 1.01 | locus YLR039C, strain RIC1, active compounds read low 0.97 | locus YLR058C, strain SHM2, active compounds read low 0.973 | locus YLR102C, strain apc9, active compounds read low 0.973 | locus YLR113W, strain HOG1, active compounds read low 1.02 | locus YLR221C, strain rsa3, active compounds read low 0.969 | locus YLR258W, strain gsy2, active compounds read low 0.992 | locus YLR262C, strain YPT6 (second series), active compounds read low 0.985 | locus YLR268W, strain sec22, active compounds read low 0.954 | locus YLR320W, strain mms22, active compounds read low 0.978 | locus YLR330W, strain CHS5, active compounds read low 0.992 | locus YLR342W, strain FKS1, active compounds read low 1.01 | locus YLR357W, strain rsc2, active compounds read low 1.04 | locus YLR370C, strain arc18, active compounds read low 0.973 | locus YLR371W, strain rom2, active compounds read low 0.986 | locus YLR384C, strain iki3, active compounds read low 0.971 | locus YLR418C, strain cdc73, active compounds read low 0.976 | locus YML016C, strain PPZ1, active compounds read low 0.969 | locus YML032C, strain rad52, active compounds read low 0.952 | locus YML120C, strain ndi1, active compounds read low 1.01 | locus YML124C, strain tub3, active compounds read low 0.992 | locus YMR058W, strain fet3, active compounds read low 0.999 | locus YMR078C, strain ctf18, active compounds read low 0.971 | locus YMR125W, strain sto1, active compounds read low 1.01 | locus YMR129W, active compounds read low 0.987 | locus YMR205C, strain PFK2, active compounds read low 1.05 | locus YMR223W, strain ubp8, active compounds read low 0.978 | locus YMR231W, strain pep5, active compounds read low 0.971 | locus YMR307W, strain GAS1, active compounds read low 1.01 | locus YNL067W, strain RPL9B, active compounds read low 1.03 | locus YNL071W, strain lat1, active compounds read low 0.984 | locus YNL128W, strain TEP1, active compounds read low 0.954 | locus YNL153C, strain GIM3, active compounds read low 1.01 | locus YNL183C, strain NPR1, active compounds read low 0.944 | locus YNL209W, strain ssb2, active compounds read low 0.999 | locus YNL233W, strain BNI4, active compounds read low 1.02 | locus YNL248C, strain rpa49, active compounds read low 0.962 | locus YNL250W, strain rad50, active compounds read low 0.982 | locus YNL271C, strain bni1, active compounds read low 0.983 | locus YNL298W, strain CLA4, active compounds read low 0.993 | locus YNL307C, strain MCK1, active compounds read low 0.99 | locus YNL322C, strain KRE1 (second series), active compounds read low 0.987 | locus YNL322C, strain KRE1, active compounds read low 0.987 | locus YNR049C, strain mso1, active compounds read low 0.991 | locus YNR052C, strain pop2, active compounds read low 0.999 | locus YOL006C, strain TOP1, active compounds read low 0.955 | locus YOL012C, strain htz1 1.02 | locus YOL147C, strain pex11, active compounds read low 0.998 | locus YOR001W, strain rrp6, active compounds read low 0.935 | locus YOR061W, strain CKA2, active compounds read low 0.967 | locus YOR069W, strain VPS5, active compounds read low 1 | locus YOR070C, strain gyp1, active compounds read low 1.02 | locus YOR080W, strain dia2, active compounds read low 0.98 | locus YOR083W, strain WHI5, active compounds read low 1.04 | locus YOR106W, strain vam3, active compounds read low 1.02 | locus YOR136W, strain idh2, active compounds read low 0.971 | locus YOR144C, strain elg1, active compounds read low 0.964 | locus YOR184W, strain ser1, active compounds read low 0.95 | locus YOR231W, strain MKK1, active compounds read low 0.982 | locus YOR265W, strain rbl2, active compounds read low 1.01 | locus YOR270C, strain vph1, active compounds read low 0.841 | locus YOR290C, strain snf2, active compounds read low 1.03 | locus YOR316C, strain cot1, active compounds read low 0.989 | locus YPL051W, strain arl3, active compounds read low 0.979 | locus YPL078C, strain atp4, active compounds read low 1.02 | locus YPL106C, strain sse1, active compounds read low 1.02 | locus YPL240C, strain hsp82, active compounds read low 0.984 | locus YPL241C, strain CIN2, active compounds read low 0.985 | locus YPL256C, strain CLN2, active compounds read low 0.993 | locus YPR119W, strain clb2, active compounds read low 0.998 | locus YPR141C, strain kar3, active compounds read low 0.983 | locus YPR163C, strain tif3, active compounds read low 0.986 | locus YPR167C, strain met16, active compounds read low 0.988 | strain wtn01, active compounds read low 0.972
